Several values for one entry are separate records, joined by “and”; a condition that tells them apart may be missing. Equal values may be shown once. The campaign covered roughly 5,500 compounds. About 2,000 (36%) were called active. Roughly 18% stayed inconclusive and do not appear here. Cut-off read from the data, not from the text of the source: active = normalized growth mostly below about 0.91 (no sharp cut-off); inconclusive = no clear call, values can overlap the other calls; inactive = mostly above about 0.92. This is one part of the list.
Assay: chemical genetic growth profiling, strain panel (AID 1159580);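 note: tested at 20 µM; growth read once vehicle control cultures reached saturation at 30 °C; 1 = growth at the plate median or of vehicle wells; lower values mean less growth of the strain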
Details: S. cerevisiae deletion strains, growth OD

Measured: normalized growth

O=c1c(-c2ccc(O)cc2)coc2cc(O)ccc12
inactive: locus YAL013W, strain DEP1, hits give low values 0.964 | locus YAL021C, strain ccr4, hits give low values 0.996 | locus YAL026C, strain drs2, hits give low values 0.983 | locus YAL030W, strain snc1, hits give low values 0.989 | locus YAL040C, strain CLN3, hits give low values 1.01 | locus YBL061C, strain skt5, hits give low values 0.983 | locus YBR009C, strain hhf1, hits give low values 0.97 | locus YBR021W, strain FUR4, hits give low values 0.924 | locus YBR023C, strain chs3, hits give low values 0.978 | locus YBR171W, strain sec66, hits give low values 0.969 | locus YBR229C, strain ROT2, hits give low values 1.01 | locus YBR231C, strain swc5, hits give low values 0.986 | locus YBR279W, strain paf1, hits give low values 0.999 | locus YCL011C, strain gbp2, hits give low values 0.98 | locus YCL016C, strain dcc1, hits give low values 0.977 | locus YCL029C, strain bik1, hits give low values 0.983 | locus YCL061C, strain MRC1 (second series), hits give low values 1.01 | locus YCL061C, strain MRC1, hits give low values 0.975 | locus YCL069W, strain vba3, hits give low values 0.995 | locus YCR088W, strain abp1, hits give low values 0.987 | locus YDL005C, strain med2, hits give low values 0.976 | locus YDL035C, strain GPR1, hits give low values 1.01 | locus YDL040C, strain nat1, hits give low values 0.987 | locus YDL074C, strain BRE1, hits give low values 0.97 | locus YDL101C, strain DUN1, hits give low values 1.01 | locus YDL134C, strain PPH21, hits give low values 1 | locus YDL185W, strain tfp1, hits give low values 0.987 | locus YDL192W, strain arf1, hits give low values 1.01 | locus YDR001C, strain nth1, hits give low values 0.984 | locus YDR069C, strain doa4, hits give low values 0.985 | locus YDR101C, strain arx1, hits give low values 0.964 | locus YDR137W, strain rgp1, hits give low values 1 | locus YDR150W, strain NUM1, hits give low values 0.984 | locus YDR159W, strain sac3, hits give low values 0.974 | locus YDR162C, strain NBP2, hits give low values 1 | locus YDR195W, strain ref2 1.04 | locus YDR297W, strain sur2, hits give low values 0.978 | locus YDR318W, strain mcm21, hits give low values 0.99 | locus YDR334W, strain swr1, hits give low values 1 | locus YDR335W, strain msn5, hits give low values 0.992 | locus YDR363W, strain ESC2, hits give low values 1.01 | locus YDR388W, hits give low values 0.98 | locus YDR392W, strain spt3, hits give low values 0.849 | locus YDR502C, strain sam2, hits give low values 0.951 | locus YEL003W, strain gim4, hits give low values 0.989 | locus YEL037C, strain rad23, hits give low values 0.985 | locus YEL061C, strain CIN8 (second series), hits give low values 0.996 | locus YEL061C, strain CIN8, hits give low values 1.01 | locus YER002W, strain NOP16, hits give low values 0.992 | locus YER015W, strain faa2, hits give low values 0.993 | locus YER016W, strain bim1, hits give low values 0.982 | locus YER110C, hits give low values 0.974 | locus YER111C, strain swi4, hits give low values 0.98 | locus YER155C, strain BEM2 (second series), hits give low values 0.972 | locus YER155C, strain BEM2, hits give low values 0.992 | locus YER167W, strain BCK2, hits give low values 1 | locus YFR010W, strain ubp6, hits give low values 0.982 | locus YGL078C, strain dbp3, hits give low values 0.977 | locus YGL086W, strain mad1, hits give low values 0.969 | locus YGL167C, strain pmr1, hits give low values 0.981 | locus YGL173C, strain kem1, hits give low values 0.971 | locus YGL227W, strain vid30, hits give low values 0.984 | locus YGL240W, strain doc1, hits give low values 0.958 | locus YGL248W, strain PDE1, hits give low values 1.01 | locus YGL253W, strain hxk2, hits give low values 0.956 | locus YGR078C, strain PAC10, hits give low values 0.965 and 1.01 | locus YGR135W, strain pre9, hits give low values 0.957 | locus YGR229C, strain SMI1, hits give low values 0.974 | locus YGR252W, strain gcn5, hits give low values 0.825 | locus YHR013C, strain ard1, hits give low values 0.959 | locus YHR027C, strain rpn1, hits give low values 0.995 | locus YHR030C, strain SLT2, hits give low values 1.01 and 1.02 | locus YHR079C, strain IRE1 (second series), hits give low values 0.993 | locus YHR079C, strain IRE1, hits give low values 0.999 | locus YHR094C, strain hxt1, hits give low values 0.99 | locus YHR129C, strain ARP1, hits give low values 1.01 | locus YHR142W, strain chs7, hits give low values 0.943 | locus YHR200W, strain rpn10, hits give low values 0.979 | locus YIL066C, strain RNR3, hits give low values 1.02 | locus YIL073C, strain SPO22, hits give low values 0.951 | locus YIL125W, strain kgd1, hits give low values 0.988 | locus YIR030C, strain dcg1, hits give low values 0.978 | locus YJL092W, strain hpr5, hits give low values 0.981 | locus YJL095W, strain BCK1 (second series), hits give low values 0.98 | locus YJL095W, strain BCK1, hits give low values 0.977 and 1.03 | locus YJL115W, strain asf1, hits give low values 0.994 | locus YJL129C, strain trk1, hits give low values 0.969 | locus YJL134W, strain LCB3, hits give low values 1.01 | locus YJL154C, strain vps35, hits give low values 0.986 | locus YJL164C, strain tpk1, hits give low values 0.966 | locus YJL166W, strain qcr8, hits give low values 0.963 | locus YJL168C, strain set2, hits give low values 0.99 | locus YJL187C, strain SWE1 (second series), hits give low values 0.987 | locus YJL187C, strain SWE1, hits give low values 0.984 | locus YJR043C, strain POL32, hits give low values 0.994 | locus YJR066W, strain TOR1, hits give low values 0.989 | locus YKL009W, strain mrt4, hits give low values 0.951 | locus YKL068W, hits give low values 1 | locus YKL085W, strain MDH1 (second series), hits give low values 1.01 | locus YKL085W, strain MDH1, hits give low values 1.01 | locus YKL160W, strain elf1, hits give low values 0.971 | locus YKR001C, strain vps1, hits give low values 0.963 | locus YKR026C, strain gcn3, hits give low values 0.976 | locus YKR091W, strain srl3, hits give low values 0.982 | locus YLL001W, strain dnm1, hits give low values 0.945 | locus YLL026W, hits give low values 0.976 | locus YLL041C, strain sdh2, hits give low values 0.986 | locus YLR027C, strain aat2, hits give low values 0.973 | locus YLR039C, strain RIC1, hits give low values 1.05 | locus YLR058C, strain SHM2, hits give low values 1 | locus YLR102C, strain apc9, hits give low values 0.998 | locus YLR113W, strain HOG1, hits give low values 0.933 | locus YLR221C, strain rsa3, hits give low values 0.953 | locus YLR258W, strain gsy2, hits give low values 0.978 | locus YLR262C, strain YPT6 (second series), hits give low values 0.969 | locus YLR262C, strain YPT6, hits give low values 1.09 | locus YLR268W, strain sec22, hits give low values 0.949 | locus YLR320W, strain mms22, hits give low values 0.939 | locus YLR330W, strain CHS5, hits give low values 1 | locus YLR342W, strain FKS1 (second series), hits give low values 0.997 | locus YLR342W, strain FKS1, hits give low values 0.987 | locus YLR357W, strain rsc2, hits give low values 0.941 | locus YLR370C, strain arc18, hits give low values 0.982 | locus YLR371W, strain rom2, hits give low values 0.985 | locus YLR384C, strain iki3, hits give low values 1 | locus YLR418C, strain cdc73, hits give low values 0.888 | locus YML016C, strain PPZ1, hits give low values 1.02 | locus YML032C, strain rad52, hits give low values 0.977 | locus YML120C, strain ndi1, hits give low values 0.991 | locus YML124C, strain tub3, hits give low values 0.98 | locus YMR058W, strain fet3, hits give low values 0.981 | locus YMR078C, strain ctf18, hits give low values 0.979 | locus YMR125W, strain sto1, hits give low values 0.99 | locus YMR129W, hits give low values 0.989 | locus YMR205C, strain PFK2, hits give low values 0.957 | locus YMR223W, strain ubp8, hits give low values 0.978 | locus YMR231W, strain pep5, hits give low values 0.992 | locus YMR307W, strain GAS1, hits give low values 0.951 and 1.01 | locus YNL067W, strain RPL9B, hits give low values 0.966 | locus YNL071W, strain lat1, hits give low values 0.979 | locus YNL128W, strain TEP1, hits give low values 1 | locus YNL153C, strain GIM3, hits give low values 0.982 and 1.04 | locus YNL175C, strain NOP13, hits give low values 0.994 | locus YNL183C, strain NPR1, hits give low values 0.993 | locus YNL197C, strain WHI3, hits give low values 0.979 | locus YNL209W, strain ssb2, hits give low values 0.99 | locus YNL224C, strain SQS1, hits give low values 1 | locus YNL233W, strain BNI4, hits give low values 0.966 | locus YNL248C, strain rpa49, hits give low values 0.97 | locus YNL250W, strain rad50, hits give low values 1.01 | locus YNL271C, strain bni1, hits give low values 0.985 | locus YNL298W, strain CLA4, hits give low values 0.997 | locus YNL307C, strain MCK1, hits give low values 0.97 | locus YNL322C, strain KRE1 (second series), hits give low values 0.966 | locus YNL322C, strain KRE1, hits give low values 1 | locus YNR049C, strain mso1, hits give low values 0.985 | locus YNR052C, strain pop2, hits give low values 0.988 | locus YOL006C, strain TOP1, hits give low values 0.931 | locus YOL012C, strain htz1 0.695 | locus YOL147C, strain pex11, hits give low values 0.982 | locus YOR001W, strain rrp6, hits give low values 1 | locus YOR061W, strain CKA2, hits give low values 1.02 | locus YOR069W, strain VPS5, hits give low values 1.01 | locus YOR070C, strain gyp1, hits give low values 0.982 | locus YOR080W, strain dia2, hits give low values 0.98 | locus YOR083W, strain WHI5 (second series), hits give low values 1.05 | locus YOR083W, strain WHI5, hits give low values 0.945 | locus YOR106W, strain vam3, hits give low values 0.954 | locus YOR136W, strain idh2, hits give low values 0.97 | locus YOR144C, strain elg1, hits give low values 0.985 | locus YOR184W, strain ser1, hits give low values 0.935 | locus YOR231W, strain MKK1, hits give low values 1.03 | locus YOR265W, strain rbl2, hits give low values 0.985 | locus YOR270C, strain vph1, hits give low values 0.913 | locus YOR290C, strain snf2, hits give low values 0.902 | locus YOR316C, strain cot1, hits give low values 0.986 | locus YPL051W, strain arl3, hits give low values 0.988 | locus YPL055C, strain LGE1, hits give low values 0.958 | locus YPL078C, strain atp4, hits give low values 0.956 | locus YPL106C, strain sse1, hits give low values 0.935 | locus YPL240C, strain hsp82, hits give low values 1 | locus YPL241C, strain CIN2, hits give low values 1 | locus YPL256C, strain CLN2, hits give low values 0.992 | locus YPR119W, strain clb2, hits give low values 0.984 | locus YPR141C, strain kar3, hits give low values 0.997 | locus YPR163C, strain tif3, hits give low values 0.982 | locus YPR167C, strain met16, hits give low values 0.984 | strain wtn01, hits give low values 0.953

From PubChem BioAssay AID1159580 (chemical genetic matrix, 2015)
